In PubChem BioAssay (NCI):
The panel holds about 79,000 compounds, 15% with a hit somewhere; the sample as a whole holds those more often. No stated cut-off is given here; in the data, active means growth inhibition above about 70%; inactive means the rest.

How the values were obtained:
[1] = NCI Yeast Anticancer Drug Screen. Data for the rad50 strain (AID 155);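 further: 0% = growth of vehicle-only cultures of the same strain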; settings: S. cerevisiae rad50 strain growth inhibition; at 50.0 µM; hits give high values
How it was run: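 Growth of the mutant yeast was measured after compound exposure and referenced to vehicle-treated cultures.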

[2] = NCI Yeast Anticancer Drug Screen. Data for the mec2-1 strain (AID 157); settings: S. cerevisiae mec2-1 strain, at 50.0 µM, hits give high values
How it was run: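 Growth inhibition is read against vehicle-treated controls after compound exposure of the mec2-1 yeast strain, which is defective in DNA damage repair or cell cycle control.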

[3] = NCI Yeast Anticancer Drug Screen. Data for the sgs1 mgt1 strain (AID 161);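 further: 0% = growth of cultures given vehicle only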; settings: S. cerevisiae sgs1 mgt1 strain, at 50.0 µM, hits give high values
How it was run: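 Yeast cells carrying a defined DNA-repair defect were exposed to test compounds. Growth inhibition was measured relative to vehicle-treated controls.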

[4] = NCI Yeast Anticancer Drug Screen. Data for the cln2 rad14 strain (AID 165);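 further: 0% = growth equal to vehicle treated cultures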; settings: S. cerevisiae cln2 rad14 strain, at 50.0 µM, hits give high values
How it was run: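 Growth inhibition, relative to vehicle-treated controls, is the read-out. The test organism is a yeast strain with defined genetic alterations, cln2 rad14.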

[5] = NCI Yeast Anticancer Drug Screen. Data for the bub3 strain (AID 167); settings: S. cerevisiae bub3 mutant strain, at 50.0 µM, hits give high values
How it was run: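 Whole-cell yeast assay. The mutant strain was incubated with compounds, and growth inhibition was determined by comparison with vehicle-treated cells.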

[6] = NCI Yeast Anticancer Drug Screen. Data for the mlh1 rad18 strain (AID 175); settings: S. cerevisiae mlh1 rad18 strain growth inhibition; at 50.0 µM; hits give high values
How it was run: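 Cells of a genetically altered yeast strain, deficient in DNA damage repair, were treated with compound. Their growth was then compared with that of vehicle-treated cultures to give inhibition.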

Measured: growth inhibition

CCC(=O)c1c(NOC2OCC(OC(C)=O)C(OC(C)=O)C2OC(C)=O)nc(OC)n(C)c1=O (stereo not given)
inactive: [1] -18.3% | [2] -0.65% | [3] -35.2% | [4] 9.6% | [5] -24.8% | [6] -11.5%

C=C1CCN(c2ccc([N+](=O)[O-])cc2)C1=O
inactive: [1] 0% | [2] -11.2% | [3] 4.05% | [4] -37.6% | [5] 10.3% | [6] 10.3%

CCOC(=O)C(Cc1ccc(N=NN(C)C)cc1)NC(=O)CC1c2ccccc2-c2ccccc21 (stereo not given)
inactive: [1] 13.8% | [2] 7.2% | [3] 20.7% | [4] -6.25% | [5] 47.6% | [6] 8.3%

O=C(Nc1ccccc1F)Oc1ccc(Cl)cc1Cl
inactive: [1] 26.8% | [2] 14.7% | [3] 20.5% | [4] 26.8% | [5] 19.4% | [6] 13.2%

Nc1nc(-c2ccccc2)cc(-c2ccc(F)cc2)c1-c1ccc(Cl)cc1
inactive: [1] 16.9% | [2] -9.2% | [3] 20.4% | [4] 24.6% | [5] -0.95% | [6] -73.5%

CCc1ccccc1NC(=S)NC1CCCCC1
inactive: [1] -2.7% | [2] -8.85% | [3] 0.05% | [4] -18.5% | [5] 32.2% | [6] -5.6%

COc1ccc2c(ccc[n+]2CC(=O)c2ccc(Cl)cc2)c1
inactive: [1] -35.9% | [2] -8.35% | [3] -17.2% | [4] 28.4% | [5] -0.5% | [6] -3.7%

CCc1cccc(CC)c1NC(=O)c1ccccc1Cl
inactive: [1] 7.9% | [2] 24.6% | [3] 31.3% | [4] 0.8% | [5] 26.1% | [6] 26.8%

O=C(/C=C/C(=O)NCc1ccccc1)NCc1ccccc1
inactive: [1] -0.2% | [2] 0.4% | [3] 16.9% | [4] -11.1% | [5] 4.7% | [6] -5.95%

O=c1[nH]c(=O)n(COC(CO)CO)cc1-c1ccccc1
inactive: [1] -24.4% | [2] -31.8% | [3] 2.65% | [4] -4.15% | [5] -18.4% | [6] -19.9%

Clc1ccc(N=CNc2ccc(Cl)cc2)cc1
inactive: [1] -10.2% | [2] -2.85% | [3] -6.55% | [4] -14.2% | [5] 43.2% | [6] -2.35%

CCOC(=O)/C=C/C(=O)[O-].CCOC(=O)/C=C/C(=O)[O-].NC1CCCCC1N.[Pt+4]
inactive: [1] 19.2% | [2] 25.9% | [3] 19.4% | [4] -2.1% | [5] 20.1% | [6] 10.2%

CC1=C(C(=O)Nc2cccc3c2C(=O)NC3=O)CC(C(=O)Nc2cccc3c2C(=O)NC3=O)=C(C)N1
inactive: [1] -51% | [2] -18.6% | [3] -6.15% | [4] -25.8% | [5] -10.9% | [6] -25.8%

CC(O)C(=O)N1CCOCC1 (stereo not given)
inactive: [1] 3.5% | [2] -3.65% | [3] -0.7% | [4] -24.9% | [5] 4.25% | [6] -23.3%

CNc1cc2oc(=O)cc(C)c2cc1C
inactive: [1] 19.8% | [2] -12.5% | [3] 6.8% | [4] 3.6% | [5] 14.2% | [6] 10.4%

CCSC(SCC)C(SCC)C(OC(=O)c1ccccc1)C(OC(=O)c1ccccc1)C(COC(=O)c1ccccc1)OC(=O)c1ccccc1 (stereo not given)
inactive: [1] 9.3% | [2] -2.35% | [3] -14.4% | [4] -5.3% | [5] 4.25% | [6] 33.3%

C=CCCCCCCCCC(=O)NCc1cccnc1
inactive: [1] 24.4% | [2] 9.15% | [3] 29.6% | [4] 20.1% | [5] 6.8% | [6] 64%

C/C(Nc1ccc(F)cc1)=C1/CCOC1=O
inactive: [1] 9.8% | [2] -17.9% | [3] -1.5% | [4] -43.5% | [5] 13.8% | [6] -11.5%

Cc1nc(N)c(N2CCN(Cc3ccccc3)CC2)c(=O)[nH]1
inactive: [1] -26.4% | [2] 1.85% | [3] -33.9% | [4] 16.8% | [5] 29.6% | [6] -25.3%

CC1=C(C)OCC1
inactive: [1] 8.9% | [2] 4% | [3] 9.25% | [4] 7.85% | [5] 4.2% | [6] 5.5%

CCCc1ccc(N=Cc2cc(OC)c(OC)c(OC)c2)cc1
inactive: [1] -1.85% | [2] 13.3% | [3] 13.5% | [4] 4.4% | [5] -8% | [6] 21.6%

COc1ccc(/C=C2\SC(c3ccc(OC)cc3)N(NC(=O)Cc3ccccc3)C2=O)cc1 (stereo not given)
inactive: [1] -14.2% | [2] -34.8% | [3] -6.9% | [4] -63.2% | [5] 1.1% | [6] 1.15%

Cc1nc2ccc(S(=O)(=O)Nc3ccc(Cl)cc3)cc2c(=O)n1NC(=O)CNc1ccc(Cl)cc1
inactive: [1] 33.3% | [2] 22.4% | [3] 42.2% | [4] 15.6% | [5] 19.9% | [6] 24.2%

CCCCC(CC)CSCCOC(C)OCCSCC(CC)CCCC (stereo not given)
inactive: [1] 34.3% | [2] 2.25% | [3] 25.6% | [4] 39.9% | [5] 6.6% | [6] 27.9%

COC(=O)[C@@H](N1C(=O)c2ccccc2C1=O)C1(C)CC(Cl)=NO1 (stereo not given in full)
inactive: [1] -14.4% | [2] 2.75% | [3] -14.7% | [4] -11.8% | [5] 4.45% | [6] 12.1%

CCOC(=O)N1CCC2C(=C(C)C(C)C3=C2C(=O)c2ccccc2C3=O)C1 (stereo not given)
inactive: [1] -11.5% | [2] -3.5% | [3] -8.9% | [4] 16.9% | [5] 62.4% | [6] 7.1%

CC(=N\N=C\c1ccccn1)/C(C)=N/N=C(C)/C(C)=N/N=C(C)/C(C)=N/N=C/c1ccccn1
inactive: [1] 31.7% | [2] 22.2% | [3] 21.4% | [4] 14.2% | [5] 15.2% | [6] -34%

Cc1ccc(Br)c2c1CCC2=O
inactive: [1] 1.85% | [2] -5.05% | [3] 0.9% | [4] -52.5% | [5] -23% | [6] 1.65%

O=C(NCC1CC1)Nc1cccc2ccccc12
inactive: [1] -19.1% | [2] -3.4% | [3] -2% | [4] -54.7% | [5] -14% | [6] -5.1%

Cc1ccc(NC(=O)C2C(=O)N(c3ccc(C)cc3)C(=O)/C2=N\NC(N)=S)cc1 (stereo not given)
inactive: [1] -29.7% | [2] -25.1% | [3] -38% | [4] -10.4% | [5] -10% | [6] -26.8%

O=C1CCC(=O)N2C(=O)CCC(=O)N12
inactive: [1] -33.5% | [2] -26.3% | [3] -18.9% | [4] -15.3% | [5] 0.45% | [6] 3.45%

O=C1Nc2ccc3c4c(ccc1c24)CC3
inactive: [1] 10.3% | [2] -0.8% | [3] -0.3% | [4] -6.1% | [5] 10.7% | [6] 16.8%

O=C1OC(Oc2ccccc2OC2OC(=O)c3ccccc32)c2ccccc21 (stereo not given)
inactive: [1] -6.9% | [2] 3.7% | [3] 0.4% | [4] 5.95% | [5] -5.05% | [6] 9.85%

O=C(COc1cccc(Cl)c1)Nc1ccc(Cl)cc1
inactive: [1] -0.5% | [2] -26.7% | [3] -18.9% | [4] -13.8% | [5] 17.4% | [6] 4.3%

O=C1NNC=Nc2ccc(cc2)S(=O)(=O)c2ccc(cc2)N=CNNC1=O
inactive: [1] 41.5% | [2] -1.9% | [3] -20.1% | [4] -9.15% | [5] -5.85% | [6] -45.9%

CCCC1(C(=O)O)NC(=O)NC1=O (stereo not given)
inactive: [1] -4.7% | [2] -11.3% | [3] -14.7% | [4] -12.6% | [5] -1.1% | [6] -8.1%

O=C1CC2C=CC(O)C(C1)C2 (stereo not given)
inactive: [1] -20.3% | [2] 1.65% | [3] -30.6% | [4] 21.1% | [5] -58.2% | [6] -109%

CSCCC(NCCC#N)C(=O)O (stereo not given)
inactive: [1] -7.05% | [2] 19.4% | [3] 8.45% | [4] -12.9% | [5] -27.9% | [6] 2.85%

COc1ccc(C2CC(c3ccccc3)=Nc3ccccc3S2)cc1OC (stereo not given)
inactive: [1] 0.25% | [2] -26.3% | [3] 11.7% | [4] 4.15% | [5] 2.4% | [6] 3.75%

CCCCC1(C(=O)NC(=Nc2ccccc2)Nc2ccccc2)CCOC1=O (stereo not given)
inactive: [1] 4.3% | [2] 8.15% | [3] -2.55% | [4] -11.9% | [5] -2.95% | [6] 4.9%
